PrPC TRFRET – reduces human prion protein on the cell surface; cell surface PrPC, TR-FRET read-out; inhibition, % at 13.8 µM; 370,000 compounds, 0.43% hits; in the data active = inhibition above about 24%
PriA SSB inh – inhibitors of Klebsiella pneumoniae PriA binding to SSB C-terminal tail | AlphaScreen SSBct-PriA binding, biotinylated peptide | inhibition, % at 33 µM | 430,000 compounds, 0.6% hits | AID 1272365; in the data active = inhibition mostly above about 37%, no sharp cut-off; inactive = mostly below about 20%
TcdB GH inh – TcdB glycohydrolase inhibition | inhibition, % at 9.99 µM | TcdB glycohydrolase enzymatic assay, plate reader | P18177 | 350,000 compounds, 0.24% hits; in the data active = inhibition above about 10%
VHR inh abs – DUSP3 (human) phosphatase inhibition | P51452 | recombinant VHR phosphatase, pNPP absorbance | inhibition, % at 13.3 µM | 290,000 compounds, 0.52% hits | AID 1654; in the data active = inhibition above about 50%
BH1578 lux ind – induces V. cholerae light production without autoinducers | AID 588436 | 350,000 compounds, 0.16% hits | activation, % at 18.7 µM | V. cholerae BH1578 lux reporter, luminescence, 6 h; in the data active = activation mostly above about 9.7%, no sharp cut-off
CCHFV vOTU inh – blocks the CCHF virus ovarian tumor domain protease | AID 651958 | inhibition, % at 11.5 µM | CCHFV vOTU protease, Pep-AMC fluorescence | 370,000 compounds, 0.55% hits; in the data active = inhibition above about 30%
PrPC TRFRET cf – cell surface PrPC inhibition, TR-FRET confirmation | inhibition, % at 13.8 µM | 1,500 compounds, 65% hits | shares compounds with PrPC TRFRET | cell surface PrPC level; in the data active = inhibition above about 25%
LD9 tox – kills or reduces viability of LD9 cells in PrPc counter-screen; shares compounds with PrPC TRFRET; LD9 cells cytotoxicity, luminescence viability; inhibition, % at 13.8 µM; 1,500 compounds, 29% hits; in the data active = inhibition above about 9.5%
A number is an active result; . = inactive; / = not tested or not shown. Hits are enriched below; roughly 1.5% of the tested compounds scored in any of these assays.

SMILES	PrPC TRFRET	PriA SSB inh	TcdB GH inh	VHR inh abs	BH1578 lux ind	CCHFV vOTU inh	PrPC TRFRET cf	LD9 tox
NC(Cc1ccc(Cl)cc1)c1csc(NC(=O)NCC2CCCCC2)n1 (centres undefined)	61.1	/	.	/	.	.	41.5	.
O=C1OCCC1Sc1ncnc2sc3c(c12)CCC3 (centres undefined)	56.1	.	/	.	.	.	63.7	.
CCCN1CCCc2cc(CCNC(=O)C(=O)Nc3cccc(C(F)(F)F)c3)ccc21	/	.	/	/	/	/	/	/
COc1cccc2cc(C(=O)C3=C(O)C(=O)N(CCN(C)C)C3c3ccc(Cl)cc3)oc12 (centres undefined)	40.6	.	.	.	.	.	52.0	.
CCN1CCN(C(=O)N2CCCC(Cc3nc(C4CC4)no3)C2)C(=O)C1=O (centres undefined)	/	.	/	/	/	/	/	/
COC(=O)c1ccc(C(c2c(N)n(CC(C)C)c(=O)[nH]c2=O)N2CCN(c3ccccc3)CC2)cc1 (centres undefined)	29.7	.	/	.	.	.	.	10.5
Cc1ccc2c(c1)[C@H]1[C@H](CO2)[C@H](c2ccccc2)[C@]2(C)C(=O)Nc3ccc(F)cc3C(=O)N12	.	.	.	/	.	.	/	/
Nc1c(-c2ccccc2)cnn1-c1cccc(Cl)c1	.	.	.	.	.	.	/	/
CCc1c(C)nc(-n2nc(C3CC3)cc2NC(=O)c2ccc(S(=O)(=O)N3CCCC3)cc2)[nH]c1=O	/	.	/	/	/	/	/	/
NC(=O)CSc1nnc2n(-c3ccccc3)c(=O)c3c4c(sc3n12)CCCCC4	50.5	.	/	.	.	.	85.8	.
Nc1nc2ccc(Cl)cc2cc1C(=O)NCc1ccccc1Br	48.7	/	/	/	/	.	80.7	.
CCCN(CC(=O)Nc1cccc(S(N)(=O)=O)c1)CC(=O)Nc1ccc(F)c(F)c1F	.	.	.	.	.	.	/	/
COCc1cc(=O)[nH]c(Nc2nc3ccc(C)cc3o2)n1	31.6	.	/	.	.	.	.	47.7
Cc1sc2ncnc(SCC(=O)Nc3cccc(S(N)(=O)=O)c3)c2c1C	27.8	.	.	/	.	.	44.4	.
COc1cc(NC(=S)NC(C)(C)C)c(OC)cc1Cl	24.6	.	.	.	.	.	.	.
COc1ccc2nc(-c3ccccn3)[nH]c2c1	.	.	.	.	.	.	/	/
C=C1C(=O)[C@]23C[C@H]1CC[C@H]2[C@]1(C)CCC[C@@](C)(C(=O)OC)[C@H]1C[C@@H]3O	60.4	/	/	/	/	.	71.2	96.0
Cc1ccc(N2C(=O)C3C4C=CC(C3C2=O)C2C(=O)N(c3ccc(C)c(C)c3)C(=O)C42)cc1C (centres undefined)	/	.	/	/	/	/	/	/
Cc1nnc(NN=Cc2ccc(-c3ccccc3F)o2)n1N	/	.	/	/	/	/	/	/
O=C(O)CSc1ccc2ccccc2n1	57.8	.	/	.	.	.	57.6	.
Cc1ccc(S(=O)(=O)N2CCC(C(=O)Nc3nc(-c4cc(C)ccc4C)cs3)CC2)cc1	/	.	/	/	/	/	/	/
COc1ccc(N2CCN(S(=O)(=O)c3c(Cl)cccc3Cl)CC2)cc1	/	.	/	/	/	/	/	/
COc1ccc(C)cc1Nc1n[n+](-c2ccccc2)c(-c2ccc(SC)cc2)s1	.	.	.	.	.	.	/	/
Cc1cc2ncc3c(n2n1)CCN(C(=O)c1cc(-c2ccco2)[nH]n1)C3	/	.	/	/	/	/	/	/
Cc1ccccc1N1C(=O)CC(Sc2nnc(-c3ccccc3)o2)C1=O (centres undefined)	30.3	.	/	.	/	.	.	.
SMILES	PrPC TRFRET	PriA SSB inh	TcdB GH inh	VHR inh abs	BH1578 lux ind	CCHFV vOTU inh	PrPC TRFRET cf	LD9 tox
CCC(=O)N1CCN(c2cc(-n3ccnc3)ncn2)CC1	/	.	/	/	/	/	/	/
CCOC(=O)CCc1c(C)c2ccc(OCC(=O)N3CCOCC3)c(C)c2oc1=O	.	.	.	.	.	.	/	/
CN1CCN(C(CNC(=O)c2ccc(C#N)cc2)c2ccsc2)CC1 (centres undefined)	/	.	/	/	/	/	/	/
Cc1ccc2c(c1)[C@H]1[C@H](CO2)[C@H](c2ccccc2)[C@]2(C)C(=O)Nc3cc(F)c(F)cc3C(=O)N12	29.1	.	.	/	.	.	.	.
Cc1c(C(c2cccc([N+](=O)[O-])c2O)c2c(C)n(C)n(-c3ccccc3)c2=O)c(=O)n(-c2ccccc2)n1C	.	.	/	.	.	.	/	/
COc1ccc(C2CC(O)(c3ccccc3)Oc3cc(OC)c(OC)c(OC)c32)cc1 (centres undefined)	.	.	.	.	.	.	/	/
CC(NC(=O)c1cc(COc2ccc3ncccc3c2)on1)c1ccc(F)cc1 (centres undefined)	32.8	.	.	.	.	.	34.3	11.4
O=C(c1ccccc1Cl)N1CCN(CCn2ccnc2-c2ccccc2)CC1	/	.	/	/	/	/	/	/
CC1CCCN(c2ccc(C(=O)Nc3ccc4c(c3)OCO4)cc2[N+](=O)[O-])C1 (centres undefined)	31	.	/	.	.	.	40	.
Cc1cc(SCC(=O)NC2CCCC2)nc2ccccc12	27.9	.	.	.	.	.	39.2	.
COc1cc2[nH]c3c(=O)n(CC(=O)N4CCN(C5CCCCC5)CC4)cnc3c2cc1OC	/	.	/	/	/	/	/	/
COc1ccc(S(=O)(=O)Nc2c(C)nc(N3CCOCC3)nc2C)cc1Cl	/	.	/	/	/	/	/	/
Cc1cc2nc(N)sc2cc1C	36	.	/	.	.	.	.	.
CC(C)C(=O)Nc1nc(-c2ccc3c(c2)CCCC3)cs1	/	.	/	/	/	/	/	/
CC(=O)N(C)c1ccc(N=Nc2c(C)[nH]n(C(N)=S)c2=O)cc1	.	.	.	.	.	.	/	/
CC(C)c1ccc(-n2c(-c3ccccc3)c[n+]3c2CCc2ccccc2-3)cc1	41	.	.	.	.	.	50	37
Cc1noc(C)c1CNC(=O)c1nnn(Cc2ccccc2)c1-n1cccc1	/	.	/	/	/	/	/	/
Cc1ccc(NS(=O)(=O)c2cc(C(=O)NCc3ccccn3)ccc2Cl)cc1	40	.	.	.	.	.	35	.
CC(=O)c1ccc(CCCCCCCCCC(=O)O)s1	76	.	/	.	.	.	68	.
CC(=O)c1cccc(NS(=O)(=O)c2ccc(-c3cnc(C4CC4)o3)cc2)c1	30.2	.	.	.	.	.	.	19.0
O=C(CSc1ncccn1)N1CC(S(=O)(=O)c2ccc(Cl)cc2)C1	/	.	/	/	/	/	/	/
O=C(O)CCC(=O)Nc1ccccc1-c1nc2ccccc2[nH]1	/	.	/	/	/	/	/	/
CCCc1ccc(C(=O)NNc2cc(Cl)ccc2Cl)cc1	24.9	.	.	.	.	.	27.1	.
COc1cc(C(=O)Nc2scc(-c3ccc(C)cc3)c2C(=O)O)cc(OC)c1OC	60.5	.	.	.	.	.	68.7	.
Cc1ccc(NC(=O)CSc2nccn3nc(-c4ccc(F)cc4)cc23)cc1Cl	/	.	/	/	/	/	/	/
CCOC(=O)c1sc(-c2ccc(Br)cc2)cc1N	.	.	.	.	.	.	/	/
CC(C)(C)NC(=O)C(c1ccncc1)N(Cc1ccc(F)cc1)C(=O)c1ccc(-c2ccccc2)[nH]1 (centres undefined)	27.0	.	.	.	.	.	.	.
COc1ccc(C(N)c2csc(NC(=O)Nc3ccccc3C(C)(C)C)n2)cc1 (centres undefined)	30	/	.	/	.	.	.	.

Source: PubChem BioAssay (several laboratories)
